From PubChem BioAssay
Only a selection was taken, and hits are over-represented in it overall.
AmpC inh no detg: inhibitors of E. coli AmpC beta-lactamase without detergent | P00811 | AmpC nitrocefin hydrolysis, absorbance 480 nm, 0.0001% Triton | Potency, µM (doses to about 57.1 µM), usual class: inhibitors | hit rate 0.52% among 330,000 | AID 485341; also: nearly all actives have a fitted effect of over 20% in size
Target sequence (P00811 whole entry, looked up): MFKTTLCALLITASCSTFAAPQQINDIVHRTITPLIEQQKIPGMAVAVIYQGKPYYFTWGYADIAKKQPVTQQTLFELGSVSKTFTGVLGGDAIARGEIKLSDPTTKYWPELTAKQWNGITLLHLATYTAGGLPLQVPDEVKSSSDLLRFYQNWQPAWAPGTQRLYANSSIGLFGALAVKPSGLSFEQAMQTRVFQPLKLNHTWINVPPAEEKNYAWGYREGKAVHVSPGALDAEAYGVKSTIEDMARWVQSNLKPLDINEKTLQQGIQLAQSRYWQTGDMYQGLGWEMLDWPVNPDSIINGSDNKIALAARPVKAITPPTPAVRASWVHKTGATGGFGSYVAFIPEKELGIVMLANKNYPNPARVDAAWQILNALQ
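20 mM phosphate pH 7.0 + 0.01% (detergent screen) or 0.0001% Triton X-100; 5.3 nM AmpC reagent; cpd preinc 15 min RT; nitrocefin (800 uM stock) to start; A480 q20 s × 4 min; Activity was normalised to no-enzyme and no-compound control wells.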
SARS PLpro yeast: SARS-CoV PLP inhibition in yeast; Potency, µM (highest dose often 32.9 µM), usual class: activators; hit rate 0.19% among 330,000; S. cerevisiae expressing SARS-CoV PLpro, growth rescue; calls by dose curve; also: nearly all actives have a fitted effect of over 55% in size
AmpC inh detg: inhibitors of E. coli AmpC beta-lactamase with detergent; P00811; Potency, µM (top dose mostly 114 µM), most hits filed as inhibitors; AmpC hydrolysis of nitrocefin, absorbance 480 nm, 0.01% Triton; hit rate 0.041% among 370,000; AID 485294; also: nearly all actives have a fitted effect of over 25% in size
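20 mM phosphate pH 7.0 + 0.01% (detergent screen) or 0.0001% Triton X-100; 5.3 nM AmpC reagent; cpd preinc 15 min RT; nitrocefin (800 uM stock) to start; A480 q20 s × 4 min; Activity was normalised to no-enzyme and no-compound control wells.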
Cycloheximide cs: counter-screen hit for Shiga toxin inhibitors, cycloheximide; cell reporter, cycloheximide protein synthesis inhibition counterscreen; max response, %; hit rate 12% among 300,000; AID 2314; in the data active = max response mostly above about 13%, no sharp cut-off; inactive = mostly below about 14%; also: read at 38.3 µM for the half of the compounds with a filed dose
AMA1 RON2 block: disrupts binding of P. falciparum AMA1 to RON2 | AlphaScreen AMA1-biotinylated RON2 peptide binding | Potency, µM (top dose mostly 58.2 µM), hits mostly inhibitors | hit rate 0.2% among 360,000 | AID 720542; also: nearly all actives have a fitted effect of over 45% in size
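AMA1 (3D7) with his tag at 25 nM final met compounds first, then biotinylated RON2 peptide at 25 nM; detection used donor plus acceptor beads, 10 µg/mL apiece, read by AlphaScreen after 30 min at room temperature.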
Shiga inhibitor: inhibitors of Shiga toxin in Vero cells; hit rate 9.2% among 290,000; AID 2315; inhibition, % at 38.7 µM; Vero cells, Shiga toxin protein synthesis inhibition reporter; in the data active = inhibition mostly above about 28%, no sharp cut-off; inactive = mostly below about 43%
Large screens that a line does not name were inactive. Unless noted, calls follow the shape of the dose curve; as a rule, active = well fitted curve in the direction sought with a large enough effect; inconclusive = small, poorly fitted or top-dose-only effect, or another doubt; inactive = no such curve, though single readings can be large; an effect the other way counts as inactive or inconclusive.

O=C(Cc1ccc(-c2ccccc2)cc1)NCCN1CCOCC1	SARS PLpro yeast inconclusive, AmpC inh detg inconclusive
O=C(/C=C/c1ccc(OC2CSC2)cc1)c1ccccc1	Cycloheximide cs 47, Shiga inhibitor 125
Fc1ccccc1CSc1nc2ncccc2[nH]1	AmpC inh detg inconclusive, Cycloheximide cs 45, Shiga inhibitor 63
c1ccc2c(c1)ncn2CCCCOc1ccc2c(c1)CCC2	Cycloheximide cs 18, AMA1 RON2 block inconclusive
O=C(CN1CCCCCC1)NC(c1ccccc1)c1ccccc1	AMA1 RON2 block inconclusive (no result: Shiga inhibitor)
NC(=S)N=Nc1c(O)[nH]c2ccccc12	SARS PLpro yeast inconclusive, AmpC inh detg inconclusive
O=C(NCC(=O)N(Cc1ccco1)C(C(=O)NC1CCCC1)c1cccnc1)c1cccs1 (centres undefined)	AmpC inh detg inconclusive
CCc1ccccc1N(C)C(=O)c1ccc2c(=O)n3c(nc2c1)CCCCC3	none (no result: AmpC inh no detg, SARS PLpro yeast, Cycloheximide cs, AMA1 RON2 block, Shiga inhibitor)
CC(C)(C)C1CCc2c(sc3c2C(=O)NC(c2ccco2)N3)C1 (centres undefined)	Cycloheximide cs 34, Shiga inhibitor 74
Cc1ccc(NC(=O)C(SCC(=O)O)c2ccccc2)cc1C (centres undefined)	AmpC inh no detg inconclusive, AmpC inh detg inconclusive
CCCNC(=O)c1cc(Cl)c(NC(=O)C2=CSCCO2)cc1OC	Shiga inhibitor 19
COc1cccc(CSc2nc(N)cc(N)n2)c1	none
COc1cccc(/C=N/NC(=O)c2[nH]c(C)c(C(=O)N/N=C/c3cccc(OC)c3)c2C)c1	AmpC inh detg inconclusive, Shiga inhibitor 73
O=C(NC(=O)N1CCCCC1)c1ccc(Cl)cc1	none
FC(F)(F)c1ccc2c(c1)NCC1CCCN21 (centres undefined)	Cycloheximide cs 17, AMA1 RON2 block inconclusive
CC[C@H](C)[C@H](NC(=O)[C@H](Cc1ccc(O)cc1)NC(=O)[C@H](Cc1cnc[nH]1)NC(=O)[C@H](CCCNC(=N)N)NC(=O)[C@H](CC(C)C)NC(=O)[C@H](C)NC(=O)[C@H](CO)NC(=O)[C@H](Cc1ccc(O)cc1)NC(=O)[C@H](Cc1ccc(O)cc1)NC(=O)[C@H](CCCNC(=N)N)NC(=O)[C@H](C)NC(=O)[C@H](CC(C)C)NC(=O)[C@H](CC(=O)O)NC(=O)[C@H](CCC(=O)O)NC(=O)[C@H](C)NC(=O)[C@@H]1CCCN1C(=O)[C@H](C)NC(=O)[C@H](CC(=O)O)NC(=O)[C@H](CCC(=O)O)NC(=O)CNC(=O)[C@@H]1CCCN1C(=O)[C@H](CC(N)=O)NC(=O)[C@H](CC(=O)O)NC(=O)[C@@H]1CCCN1C(=O)[C@H](CCCCN)NC(=O)[C@H](CO)NC(=O)[C@@H]1CCCN1C(=O)[C@@H](N)Cc1ccc(O)cc1)C(=O)N[C@@H](CC(N)=O)C(=O)N[C@@H](CC(C)C)C(=O)N[C@@H](CC(C)C)C(=O)N[C@H](C(=O)N[C@@H](CCCNC(=N)N)C(=O)N1CCC[C@H]1C(=O)N[C@@H](CCCNC(=N)N)C(=O)N[C@@H](Cc1ccc(O)cc1)C(N)=O)[C@@H](C)O	none (no result: AmpC inh no detg, SARS PLpro yeast, AmpC inh detg, AMA1 RON2 block)
Cc1nc(-c2ccc(Cl)cc2)sc1C(=O)NNC(=O)C(C)C	none
Cc1cc(C(=O)OCC(=O)Nc2c(F)cccc2F)c(C)n1-c1ccccc1	Cycloheximide cs 55, Shiga inhibitor 110
CC1CCCN(C(=O)CNS(=O)(=O)c2cccs2)C1 (centres undefined)	Cycloheximide cs 27
COc1ccc(-c2nc(Cn3c(SCc4ccccc4F)nc4cccnc43)c(C)o2)cc1	none (no result: AmpC inh no detg, SARS PLpro yeast, Cycloheximide cs, AMA1 RON2 block, Shiga inhibitor)
CC(=O)c1ccc(NC(=O)CN2CCC(C(=O)c3ccc(F)cc3)CC2)cc1	none
CCOc1ccc(NC(=O)COC(=O)C2CC2C)cc1 (centres undefined)	none (no result: AmpC inh detg, Cycloheximide cs, Shiga inhibitor)
CN1C(=O)/C(=C\c2ccccc2OCc2ccccc2)SC1=S	none
O=C(COc1ccc(Br)cc1CO)Nc1ccc(F)cc1	Cycloheximide cs 9.1
O=C(Nc1cccc(Cl)c1Cl)c1csc([C@H]2C[C@H](O)[C@@H](CO)O2)n1	none (no result: AmpC inh no detg, SARS PLpro yeast, AmpC inh detg, Cycloheximide cs, Shiga inhibitor)
Cc1ccc(-c2nsc3c(N4CCN(C(=O)c5ccco5)CC4)ncnc23)cc1	SARS PLpro yeast inconclusive, Cycloheximide cs 30, Shiga inhibitor 71 (no result: AMA1 RON2 block)
CC(=O)Nc1ccc(OC(=O)c2ccccc2N)cc1	Cycloheximide cs 19
CCN(CC)C(=O)CSc1nc2ccccc2c(=O)[nH]1	Cycloheximide cs 9.0
CCOc1ccc(S(=O)(=O)Nc2cc(SCC(=O)O)c(O)c3ccccc23)cc1	AmpC inh detg inconclusive, AMA1 RON2 block inconclusive
O=C(NNc1ccc(Cl)cc1)c1c(F)cccc1Cl	none
Cc1ccc(N2C(=O)SC(N(CC(=O)O)c3cccc(C)c3)C2=O)cc1 (centres undefined)	Cycloheximide cs 44, Shiga inhibitor 98
CCN(C(C)=O)c1nnc(CSc2nc3ccccc3s2)s1	Cycloheximide cs 25, Shiga inhibitor 157
CC(C)(C)NC(=O)C1CCCN(S(=O)(=O)c2ccc(-n3cnnn3)cc2)C1 (centres undefined)	none
COCCNC(=O)C(c1ccc(F)cc1)N(C(=O)CCC(=O)Nc1ccccn1)c1ccc(C)cc1 (centres undefined)	AMA1 RON2 block inconclusive
Clc1ccccc1Cn1nnc2c(NCC3CC3)ncnc21	AmpC inh detg inconclusive
Cc1cccc(CSc2[nH]c(=O)ncc2C)c1	none
COc1cc(SC)ccc1C(=O)Nc1ccncc1	Cycloheximide cs 33.1
Cc1ccc(SC(C)C(=O)NCc2cccnc2)cc1 (centres undefined)	none
C/C(=N\NC(=O)c1ccccc1O)c1c(O)cc(C)oc1=O	Cycloheximide cs 28
Cc1ccccc1NC(=O)CN1C(=O)CSc2ccc(S(=O)(=O)N3CCCC3)cc21	none
O=C(COc1ccc(Cl)cc1)Nc1ccc(Cl)cn1	Cycloheximide cs 26
Oc1[nH]c2ccccc2c1C=Nc1ccccc1	Cycloheximide cs 33, Shiga inhibitor 74
Cc1nn(CC#N)c(=O)n1-c1ccc(C(C)C)cc1	none
O=C(c1cnn2c(C(F)(F)F)cc(-c3ccccc3)nc12)N1CCCc2ccccc21	AmpC inh detg inconclusive
CCN(CC)C(=O)C1=C(C)N(Cc2ccccc2)C(=O)C(CC(=O)NCCCCc2ccccc2)C1 (centres undefined)	none (no result: AmpC inh no detg, SARS PLpro yeast, AmpC inh detg, Cycloheximide cs, Shiga inhibitor)
Nc1[nH]n(-c2ccccc2)c(=O)c1N=Nc1ccc2ncsc2c1	Cycloheximide cs 41, Shiga inhibitor 38
O=C1NC(=Nc2ccccc2)S/C1=C\c1cccnc1	none
Cc1ccc(Nc2c3c(nc4ncnn24)CCC3)cc1	AmpC inh detg inconclusive
NC(=O)c1c(NC(=O)c2ccccc2F)sc2c1CCCC2	Cycloheximide cs 49, Shiga inhibitor 83
Cc1ccc(CN2CCN(/N=C/c3ccc(C)s3)CC2)cc1	AmpC inh detg inconclusive, AMA1 RON2 block 25.1µM
COc1cc(Cl)ccc1OCc1cc(C(=O)N[C@H]2CCCCNC2=O)no1	AmpC inh detg inconclusive, Cycloheximide cs 36, Shiga inhibitor 62
Cc1cccnc1NC(=O)Nc1ccccc1	Cycloheximide cs 27, Shiga inhibitor 49
O=C(NCC1CCCN1S(=O)(=O)c1cccs1)C(=O)Nc1ccccc1F (centres undefined)	none (no result: AmpC inh no detg, SARS PLpro yeast, AmpC inh detg, Cycloheximide cs, Shiga inhibitor)
CC(C)(C)c1ccc(OCc2ccc(C(=O)N/N=C/c3ccc(O)c(O)c3)cc2)cc1	AmpC inh no detg 14.1µM, Cycloheximide cs 17.8, Shiga inhibitor 63.9
CN(CC(=O)Nc1ccc(Cl)c(S(=O)(=O)N2CCOCC2)c1)C(=O)c1cccs1	none (no result: Cycloheximide cs, Shiga inhibitor)
CCn1c(SCC(=O)N(C)c2c(N)n(Cc3ccccc3)c(=O)[nH]c2=O)nnc1-c1cccs1	none (no result: AmpC inh no detg, SARS PLpro yeast, AmpC inh detg, Cycloheximide cs, Shiga inhibitor)
CC(C)(C)C(=O)Nc1ccc(C(=O)COC(=O)C2CC2)cc1	none (no result: Cycloheximide cs, Shiga inhibitor)
O=C(CCCOc1ccc(Cl)cc1)N1CCCCC1	Cycloheximide cs 40, Shiga inhibitor 85
CCSc1nnc(N2C(=O)C(O)=C(C(=O)c3ccco3)C2c2cccc(OC)c2)s1 (centres undefined)	Cycloheximide cs 39, Shiga inhibitor 90
C=CCc1ccc(OC(=O)NC2CCCCC2)c(OC)c1	Cycloheximide cs 28.5, Shiga inhibitor 71.4
CCCc1cc(C(=O)Nc2cccnc2Cl)no1	Cycloheximide cs 55, Shiga inhibitor 59
CCN(CC(=O)NCc1ccc(F)cc1)C(=O)C1CCN(C(=O)Nc2ccccc2)CC1	Cycloheximide cs 13
CCc1ccc(-c2cn3nc(-c4ccccc4)cnc3n2)cc1	Cycloheximide cs 24.6, Shiga inhibitor 63.8
O=C(Nc1nc2ccccc2[nH]1)c1cc2ccccc2o1	Cycloheximide cs 34.6, Shiga inhibitor 54.1
CCS(=O)(=O)c1ccc(O)c(NC(=O)NC2CCCCC2)c1	Cycloheximide cs 12.3
Cc1ccc(C(=O)NC2CCN(CCCC(=O)c3ccc(F)cc3)CC2)cc1	none
